Assay outcomes: PubChem, several laboratories
An excerpt weighted towards active compounds, which were near 4.3% of everything screened.
MITF TRPM1 HTS: activators of MITF-driven TRPM1 promoter reporter, primary screen, cell-based, SK-MEL-5, luciferase, single point; SK-MEL-5 TRPM1-promoter luciferase, 24 h; % of positive control, neutral wells = 0; activation, % at 12.5 µM; 0.75% of 300,000 active; AID 588334, 2011;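 active = mean activation of at least 80% with every replicate also reaching 80%; inconclusive = mean reaches 80% but some replicate falls short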
SMARCA2 activ: SMARCA2 (BRM) function activators, primary screen, cell-based, luminescence, high throughput | activation, % at 9.1 µM | MG213 cells, MMTV-luciferase reporter, dexamethasone, overnight | 1% of 370,000 active; in the data active = activation above about 7.8%
Wnt bcat act: Wnt/beta-catenin pathway activators, primary screen, cell-based, plate reader, single point; AID 743398, 2014; Wnt/beta-catenin reporter cell assay, activator; activation, % at 9.35 µM; 1.2% of 300,000 active; in the data active = activation above about 30%, passing the limit was not always enough; inconclusive = no clear call, values can overlap the other calls
FGF22 binding: binders of human FGF22 protein, primary screen, FGF22 synaptogenesis inhibitor project, biophysical, thermal shift, single point. recombinant FGF22 thermal shift, SYPRO orange fluorescence; percent of sucrose octasulfate shift, DMSO zero. activity (Tm shift, normalised), % at 9.99 µM. 1.5% of 340,000 active. AID 651658, 2012;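 active = mean Tm shift, scaled 0 neutral to 100 positive control, at about 1.3% or above, every replicate too, limit read from the data; inconclusive = no clear call, values can overlap the other calls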
Target sequence (Q9HCT0 whole entry, looked up): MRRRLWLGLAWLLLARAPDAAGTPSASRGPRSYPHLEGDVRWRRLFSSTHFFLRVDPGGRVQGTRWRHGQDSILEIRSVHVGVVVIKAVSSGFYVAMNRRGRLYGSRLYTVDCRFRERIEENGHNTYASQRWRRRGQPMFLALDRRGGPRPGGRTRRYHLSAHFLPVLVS
AF4-AF9 inh: inhibitors of AF4 peptide binding to AF9, primary screen, biochemical, AlphaScreen, biotin-AF4 peptide, FLAG-AF9, single point | AID 651704, 2012 | 0.47% of 350,000 active | inhibition, % at 10 µM | Protein AF-9 (Homo sapiens), P42568;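 active = every replicate reaching a set inhibition limit, whatever the replicate mean, cut at about 25% in these data; inconclusive = mean inhibition reaches that limit but some replicates miss it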
esBAF inh: Bmi1 luciferase reporter increase in mESCs, primary screen, esBAF inhibitor project, mouse ES cells, Bmi1 luciferase knock-in, single point | 24 h; 100% = twice the neutral-well signal | reporter increase, % at 12.5 µM | 2% of 350,000 active | AID 602393, 2012; in the data active = activation above about 40%; inconclusive = no clear call, values can overlap the other calls;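 also: a rise in the Bmi1 reporter signal indicates esBAF inhibition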
Hits are given with their value; - = inactive; ? = inconclusive; . = not tested or not shown; ! = not active in a repeat.

SMILES	MITF TRPM1 HTS	SMARCA2 activ	Wnt bcat act	FGF22 binding	AF4-AF9 inh	esBAF inh
Cc1nn2c(-c3ccccc3)ccnc2c1-c1ccccc1	?	-	40.4	.	.	.
O=C(Nc1ccc(NC(=O)C2CC2)cn1)c1ccccc1Cl	-	-	37	.	.	42
Cc1ccc(C(=O)/C=C/c2cn(CN3CCN(C)CC3)c3ccccc23)cc1	-	-	.	.	.	55
CC(C)(C)C(=O)NC1CCCCN(Cc2cccc(Cl)c2)C1=O (stereo not drawn)	.	-	.	.	.	.
Cc1cccc(-c2cnn(-c3ccccc3)c2N)c1	?	-	-	-	-	56.2
CC(=O)N[C@H]1C=C[C@@H](CC(=O)NCC2CCCCC2)O[C@@H]1CO	.	.	.	-	-	-
Cc1cnc(C(=O)Nc2ccc(C)c(S(=O)(=O)N3CCCCC3)c2)cn1	-	-	-	-	-	-
CCOc1ccc(CN2CCN(Cc3cc4ccccc4[nH]3)CC2CCO)cc1 (stereo not drawn)	-	-	-	43	-	-
COc1ccc(/C(C#N)=C/c2ccccn2)cc1	-	-	33	-	-	-
O=C(Nc1ccccc1F)N[C@H]1CC[C@H](CCNS(=O)(=O)c2ccc(F)cc2)O[C@@H]1CO	.	.	.	-	-	-
Cc1ccccc1-n1c(SCC(=O)N2CCCC2)nnc1-c1ccccn1	-	-	.	.	.	-
COc1ccc(-c2cc3ncc(-c4ccccc4)c(N)n3n2)cc1	147.5	-	-	-	-	.
CC(=O)c1ccc(OCc2cn(CC(=O)c3ccc(O)cc3)nn2)c(C)c1	.	-	-	-	-	-
CC(C)NC(=O)N(C)C[C@@H]1Oc2ccc(NC(=O)Nc3ccc4c(c3)OCO4)cc2C(=O)N([C@@H](C)CO)C[C@@H]1C	.	.	.	-	-	-
C[C@@H]1CN([C@@H](C)CO)C(=O)c2cc(C#CC3(O)CCCC3)cnc2O[C@H]1CN(C)Cc1ccncc1	.	.	.	-	-	-
COc1cc2c(cc1OC)-c1cc(Nc3cccc(F)c3)nc(=O)n1CC2	-	-	-	-	-	-
COc1ccc(/C(C)=N/NC(=O)c2ccccc2OCc2ccccc2)c(OC)c1	-	-	.	-	-	50
CC(=N)c1c(O)c2ccccc2oc1=O	-	-	-	-	-	.
Brc1ccc(-c2nc(N/N=C/c3cccnc3)c3ccccc3n2)cc1	-	-	.	.	.	.
O=C(Nc1scc(-c2ccccc2)c1C(=O)O)c1ccco1	-	-	-	.	.	-
O[C@H]1C[C@H](c2ccc(Cl)cc2)N(CC2CCCCC2)C[C@@H]1n1cc(C2CC2)nn1	.	-	-	-	-	-
Cc1ccc(NC(=O)C2CCCN2C(=O)NC2CCCCC2)cc1F (stereo not drawn)	-	-	-	43	-	-
CCOc1ccc2nc(N3C(=O)CNC3=S)sc2c1	.	-	50.6	-	-	-
COc1cc(/C=C2/C(=N)N3C(SC)=NSC3=NC2=O)ccc1OC(=O)c1ccco1	-	-	-	-	-	46
O=C(CCC1CCCCC1)Nc1ccccc1O	95	-	-	.	.	42
SMILES	MITF TRPM1 HTS	SMARCA2 activ	Wnt bcat act	FGF22 binding	AF4-AF9 inh	esBAF inh
CN(Cc1ccccc1F)Cc1cc(=O)oc2cc(O)c(Cl)cc12	-	-	-	-	-	-
Cc1ccc(C=NNC(=O)CSc2nc3sc4c(c3c(=O)n2-c2ccccc2)CCCC4)s1	.	-	.	.	.	.
CC(C)C#Cc1ccc([C@@H]2[C@H]3CN(C(=O)c4ccc5c(c4)OCO5)CC(=O)N3[C@H]2CO)cc1	.	.	.	.	-	.
CN(CC(=O)Nc1cccc(F)c1)C(=O)Cn1c(=O)cnc2ccccc21	-	-	-	.	29	-
CCC(=O)N1CC(=O)N2[C@@H](CO)[C@@H](c3ccc(C#CCc4ccccc4)cc3)[C@@H]2C1	.	.	.	.	-	.
Cc1ccc(S(=O)(=O)N2CCCC(C(=O)Nc3ccc(NC(=O)c4ccccn4)cc3)C2)cc1 (stereo not drawn)	-	-	60	.	.	-
C[C@H](CO)N1C[C@H](C)[C@H](CN(C)C(=O)Nc2cccc3ccccc23)Oc2ccc(NC(=O)Cn3cnnn3)cc2C1=O	.	.	.	-	-	-
O=C(CN1C(=O)S/C(=C\C=C\c2ccccc2)C1=O)Nc1ccc(C(=O)O)cc1	-	-	-	-	-	-
Cc1ccc(S(=O)(=O)Nc2cccc3c2O[C@@H](CN(C)C(=O)Nc2ccc4c(c2)OCO4)[C@H](C)CN([C@@H](C)CO)C3=O)cc1	-	-	-	-	-	59.9!
C/C(=N\OC(=O)NC(C)C)c1sc(-c2ccccc2)nc1C	105	-	-	.	.	63
COCC#Cc1ccc(CC[C@H]2O[C@H]3CC[C@H](CO)O[C@H]3C[C@@H]2n2cc(C3CC3)nn2)cc1	.	.	.	.	-	.
Cc1c(NC(=O)COC(=O)C23CC4CC(CC(O)(C4)C2)C3)c(=O)n(-c2ccccc2)n1C	-	-	-	43.9	-	.
N#C/C(=C\C=C\c1ccccc1)C(=O)Nc1ccccc1	-	-	-	44	-	.
C[C@@H]1CN([C@H](C)CO)S(=O)(=O)c2ccc(-c3cncnc3)cc2O[C@H]1CN(C)C(=O)c1cccc(F)c1	.	.	.	-	-	-
CC1CCCN(C(=O)c2ccc(Cl)c(S(=O)(=O)N3CCCCCC3)c2)C1 (stereo not drawn)	-	-	-	-	-	58
Cc1noc(C)c1S(=O)(=O)Nc1ccc2c(c1)CC(=O)N([C@H](C)CO)C[C@H](C)[C@@H](CN(C)C)O2	.	.	.	-	-	-
COc1ccc(-c2[nH]ncc2CNC(C)c2ccccc2Cl)cc1F (stereo not drawn)	-	-	43	-	-	-
C[C@@H]1CN([C@@H](C)CO)C(=O)c2cc(C#CC3(O)CCCC3)cnc2O[C@H]1CN(C)C(=O)Nc1ccc2c(c1)OCO2	.	.	.	-	-	-
N#Cc1c(NC(=O)c2ccc(Cn3cc(Br)cn3)o2)sc2c1CCCCC2	-	-	.	.	.	44.3
CCC(=O)N1[C@@H]2c3ccc(C4=CCCCC4)c(=O)n3C[C@@H]2[C@@H](CO)[C@@H]1C(=O)Nc1nccs1	.	.	.	-	-	-
COc1ccc2[nH]c3c(Cl)ncnc3c2c1	-	-	-	-	-	.
NC(=O)c1cc2ccc(O)cc2oc1=NCc1ccccc1	-	-	-	-	-	45
COc1cccc(C2/C(=C(/O)c3cnn(-c4ccccc4)c3C)C(=O)C(=O)N2CCN(C)C)c1OC (stereo not drawn)	-	-	-	.	.	-
O=C(Nc1ccccc1OC(=O)c1ccc(Cl)cc1)c1ccc(Cl)cc1	-	-	?	-	-	65
CNC[C@@H]1Oc2ccc(NS(=O)(=O)c3cccs3)cc2C(=O)N([C@@H](C)CO)C[C@@H]1C	.	.	.	-	-	-
